# Measurements published in the supplement of paper PMC7156485.
# ± gives the standard deviation of the averaged measurements.
# Tests used:
# Conditions in all cases: concentration: 10 µM; 24 h
# HCC1569 [1] = experiment: cell number relative to DMSO (% of DMSO); higher = more cells (less growth inhibition / toxicity)
# In short: (§1)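 H1.0 nuclear intensity or cell number is expressed as percent of the plate control, with the median of replicates taken. HCC1569 and TDF cells were treated with compounds at 10 µM for 24 h at 37 °C, in triplicate, then fixed and immunostained for H1.0 with DAPI as a nuclear stain. HCC1569 values were smoothed to correct for positional effects.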
# TDF [2] = experiment: as above
# In short: as §1
# TDF [3] = experiment: H1.0 immunofluorescence intensity relative to DMSO (% of DMSO); higher = stronger H1.0 induction, active = 120 or more
# In short: as §1
# HCC1569 [4] = experiment: H1.0 immunofluorescence intensity relative to DMSO (% of DMSO); higher = stronger H1.0 induction, active = 140 or more
# In short: as §1
# 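For H1.0 immunofluorescence intensity relative to DMSO in this document: TDF is a line of transformed human dermal fibroblasts of mesenchymal origin.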
# 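For cell number relative to DMSO in this document: TDF denotes transformed human dermal fibroblasts of mesenchymal origin.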
SMILES,cell number (HCC1569 [1]),cell number (TDF [2]),H1.0 immunofluorescence intensity (TDF [3]),H1.0 immunofluorescence intensity (HCC1569 [4])
COc1cc2c3cc1Oc1c(OC)c(OC)cc4c1C(Cc1ccc(O)c(c1)Oc1ccc(cc1)CC3N(C)CC2)N(C)CC4.Cl.Cl (stereo not drawn),90.4,92.2,104 (inactive),109 (inactive)
Cc1ccc(Cl)c(Nc2ccccc2C(=O)[O-])c1Cl.[Na+] [Meclofenamic acid sodium],106,106,90.8 (inactive),101 (inactive)
Nc1nc(Nc2ccc(S(N)(=O)=O)cc2)nn1C(=S)Nc1c(F)cccc1F [Cdk1/2 Inhibitor III],51.9,14.2,133 (active),128 (inactive)
"CC(C)(C)C1(O)CCN2CC3c4ccccc4CCc4cccc(c43)C2C1.Cl (single isomer, unassigned; (+)) [(+)-Butaclamol.HCl]",106,108,95.7 (inactive),100 (inactive)
CC(C)NCC(O)COc1cccc2[nH]ccc12 (stereo not drawn) [Pindolol],98 ± 3.1,94.3 ± 2.5,98.8 (inactive),110 (inactive)
O=NN(CCCl)C(=O)NCCCl [Carmustine],99,93.9,95.4 (inactive),89.6 (inactive)
C[n+]1cccc(C(=O)O)c1.[Cl-],99.8,94,101 (inactive),92.9 (inactive)
COc1cc2oc(-c3ccc(O)c(O)c3)cc(=O)c2c(O)c1OC,75,82,91.1 (inactive),118 (inactive)
CN1CCN(c2c(F)cc3c(=O)c(C(=O)O)cn4c3c2SCC4)CC1 [Rufloxacin],107,94.7,100 (inactive),95.2 (inactive)
CCCCCC(O)C=CC=CCCCCCCCC(=O)O (racemic),102,107,95.9 (inactive),101 (inactive)
CC1=CCC(C)(C)C=CC(=O)C(C)=CCC1 [Zerumbone],87.7,89.7,104 (inactive),121 (inactive)
Cc1cc(F)c(Nc2ncnc3cc(OCc4ccccc4)ccc23)cc1O.Cl,91.6,105,94.5 (inactive),138 (inactive)
CC1COc2c(C3(N)CC3)c(F)cc3c(=O)c(C(=O)O)cn1c23 (stereo not drawn) [Pazufloxacin],104,110,94.1 (inactive),104 (inactive)
CCCCCC(O)C=CC1C(O)CC(O)C1CC=CCCCC(=O)O (stereo not drawn) [Prostaglandin F2a],97.3,107,97.6 (inactive),112 (inactive)
CC(C=CC=C(C)C=CC1=C(C)C(=O)CCC1(C)C)=CC=CC=C(C)C=CC=C(C)C=CC1=C(C)C(=O)CCC1(C)C [Canthaxanthin],102 ± 4.6,104 ± 3.5,90 (inactive),106 (inactive)
O=C(O)c1cccnc1Nc1cccc(C(F)(F)F)c1 [Niflumic acid],98.8 ± 5.9,95.2 ± 23,97.7 (inactive),101 (inactive)
"CC1(C)CCC=[N+]1[O-] [5,5-Dimethyl-1-pyrroline-N-oxide]",100,105,94.2 (inactive),99.5 (inactive)
CC(N)C12CC3CC(CC(C3)C1)C2 (stereo not drawn) [Rimantadine],99.7,107,93.4 (inactive),112 (inactive)
CN1C(CC(=O)c2ccccc2)CCCC1CC(O)c1ccccc1.Cl (stereo not drawn),102,90.9,102 (inactive),99.2 (inactive)
Nc1ncnc2c1ncn2C1CCCC1 [9-cyclopentyladenine],102,113,95.1 (inactive),84.6 (inactive)
COc1c(N2CCNC(C)C2)c(F)cc2c(=O)c(C(=O)O)cn(C3CC3)c12 (stereo not drawn) [Gatifloxacin],101,107,94.2 (inactive),107 (inactive)
CN=C(NC#N)NCCSCc1csc(N=C(N)N)n1 [Tiotidine],102,88.1,105 (inactive),99.1 (inactive)
N#CCNC(=O)c1ccc(-c2ccnc(Nc3ccc(N4CCOCC4)cc3)n2)cc1,64.8,36.1,132 (active),127 (inactive)
CC(C)[N+](C)(CCOC(=O)C1c2ccccc2Oc2ccccc21)C(C)C.[Br-] [Propantheline bromide],99.3,107,95.1 (inactive),96.9 (inactive)
CCOC(=O)C1=C(C)NC(=S)NC1c1cccc(O)c1 (stereo not drawn) [Monastrol],99.8,112,100 (inactive),97.1 (inactive)
CCCCCC=CC=CC(O)CCCCCCCC(=O)O (racemic),103,96.8,103 (inactive),97 (inactive)

SMILES,cell number (HCC1569 [1]),cell number (TDF [2]),H1.0 immunofluorescence intensity (TDF [3]),H1.0 immunofluorescence intensity (HCC1569 [4])
CCCCCC(O)C=CC=O (racemic),99.2,109,93.8 (inactive),106 (inactive)
O=C(c1ccc(Cl)c(S(=O)(=O)NCC2CCCO2)c1)N1CCN(c2ncccn2)CC1 (stereo not drawn) [Adenosine Kinase Inhibitor],86.3,103,89.5 (inactive),116 (inactive)
S=C(Nc1ccccc1)Nc1nccs1 [1-Phenyl-3-(2-thiazolyl)-2-thiourea],95.5,86.9,99.5 (inactive),102 (inactive)
Cn1ccc(NC(=O)c2cc(Oc3ccc(C(=O)N4CCC4)c(F)c3)c3c(c2)OC(C)(C)C3)n1,103,94.2,102 (inactive),105 (inactive)
CC(=O)Oc1cc(C(C)C)c(OCCN(C)C)cc1C.Cl [Moxisylyte hydrochloride],105,104,91.4 (inactive),94.4 (inactive)
CC12CCC(=O)C=C1CCC1C2C(=O)CC2(C)C1CCC2(O)C(=O)CO (stereo not drawn) [Cortisone],87.8,82,106 (inactive),97 (inactive)
CCC(c1ccc(O)cc1)C(CC)c1ccc(O)cc1 (stereo not drawn) [Hexestrol],100,102,94.1 (inactive),119 (inactive)
N#CC(=Cc1ccc(O)c(O)c1)C(=O)NCc1ccccc1,95.2,96,91.1 (inactive),121 (inactive)
"CCCCCCCCC=CCCCCCCCC(N)=O [9,10-Octadecenoamide]",98.5,103,94.7 (inactive),102 (inactive)
O=C(CCl)c1c[nH]c2ccccc12 [2-chloro-1-(1H-indol-3-yl)ethanone],63.6,55,125 (active),150 (active)
CCN1CCCC1CNC(=O)c1cc(S(N)(=O)=O)ccc1OC [(S)-(-)-Sulpiride],99.3,98.1,99.8 (inactive),101 (inactive)
CNCCC(Oc1ccc(C(F)(F)F)cc1)c1ccccc1.Cl (stereo not drawn) [S-(+)-Fluoxetine hydrochloride],91.2,93.3,107 (inactive),111 (inactive)
Cl.NCC(O)C1CCCCCCC1 (stereo not drawn) [2-Cyclooctyl-2-hydroxyethylamine hydrochloride],101,103,97.1 (inactive),92.8 (inactive)
"CCCCCCCCCCCCCCCCCCOP(=O)([O-])OC1CC[N+](C)(C)CC1 [1,1-dimethylpiperidinium-4-yl octadecyl phosphate]",103,96.6,98.2 (inactive),103 (inactive)
Cc1ccc(S(=O)(=O)NC(=O)NN2CCCCCC2)cc1 [Tolazamide],101.3 ± 0.45,111.1 ± 0.38,93.2 (inactive),102 (inactive)
O=C1OC(=CBr)CCC1c1cccc2ccccc12 (stereo not drawn) [Bromoenol lactone],97.3,100,94.5 (inactive),112 (inactive)
"OCCOc1ccc(/C(=C(/CCCl)c2ccccc2)c2ccccc2)cc1 [2-{4-[(1Z)-4-chloro-1,2-diphenyl-1-butenyl]phenoxy}ethanol]",101,96.7,100 (inactive),96.6 (inactive)
"Cl.c1ccc(CN2CCC3(CCCc4ccccc43)CC2)cc1 [L-687,384 hydrochloride]",103,96,93.7 (inactive),103 (inactive)
Cl.NC(N)=NC(N)=Nc1cccc(Cl)c1 [1-(m-Chlorophenyl)-biguanide hydrochloride],102,97.2,93.4 (inactive),97.1 (inactive)
Brc1ccc(C2CN3CCSC3=N2)cc1.O=C(O)C(=O)O (stereo not drawn) [S(-)-p-Bromotetramisole oxalate],107,107,99.6 (inactive),94.6 (inactive)
Nc1nc(=O)n(C2CSC(CO)O2)cc1F (stereo not drawn) [Emtricitabine],105,99.4,96.1 (inactive),105 (inactive)
CC(Cc1ccccc1)Nc1ncnc2c1ncn2C1OC(CO)C(O)C1O (stereo not drawn) [R(-)-N6-(2-Phenylisopropyl)adenosine],107,96.5,93.6 (inactive),102 (inactive)
CCCCNc1c(C(=O)OCC)c(C)nc2c1cnn2CC [Tracazolate],105,108,92.8 (inactive),107 (inactive)
NC(CCCP(=O)(O)O)C(=O)O (racemic),103,105,94 (inactive),93.7 (inactive)
"c1cc(-c2sc(-c3ccncc3)c(-c3ccncc3)c2-c2ccncc2)ccn1 [4-[3,4,5-tri(4-pyridinyl)-2-thienyl]pyridine]",98.5,95.1,98 (inactive),98.9 (inactive)
CCCCCCCCCCCCCC=CC(O)C(CO)NC(=O)CCCCCCCCCCCCCCC (stereo not drawn) [C16 Ceramide],96.6,95.3,102 (inactive),97.5 (inactive)
